{"source": "PubChem BioAssay (NCATS)", "key": {"[1]": {"tested_on": "Zika virus NS2B-NS3 protease (unlinked complex)", "assay": "Confirmatory screen GU AMC qHTS for Zika virus inhibitors (AID 1347153); note: nearly all actives have a fitted effect of over 70% in size; note: potency is the fitted concentration of half-maximal effect", "method_in_brief": "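Unlinked NS2B-NS3 complex (25 nM) in 10 mM Tris-HCl pH 8.0, 0.01% Tween 20 preincubated 15 min with compound, then 10 microM Bz-Nle-KRR-AMC (Km 18.3 µM). Fluorescence change over 15 min, normalized, Hill-fitted.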"}, "[2]": {"tested_on": "Zika virus NS2B-NS3 protease", "assay": "Primary screen GU AMC qHTS for Zika virus inhibitors (AID 1347154); note: nearly all actives have a fitted effect of over 70% in size; note: potency is the fitted concentration of half-maximal effect", "method_in_brief": "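Unlinked Zika NS2B hydrophilic domain/NS3 protease domain noncovalent complex (25 nM final) in 10 mM Tris-HCl pH 8.0, 0.01% Tween 20, with AMC peptide substrate. Fluorescence (ex 340, em 450 nm) change over 15 min, room temperature; percent inhibition fitted to 4-parameter Hill equation.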"}, "[3]": {"assay": "Confirmatory screen GU Rhodamine qHTS for Zika virus inhibitors qHTS (AID 1347157); note: potency is the fitted concentration of half-maximal effect; nearly all actives have a fitted effect of over 70% in size", "method_in_brief": "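Unlinked NS2B/NS3, 25 nM; Rhod110 peptide, 1.5 microM; compounds, up to 114 microM. Reaction run 15 min at RT in 10 mM Tris-HCl pH 8.0, 0.01% Tween 20; kinetic fluorescence change fitted with a 4-parameter Hill model.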"}, "[4]": {"assay": "ZIKV-mCherry secondary qHTS for Zika virus inhibitors (AID 1347158); note: top concentration of the series differs between compounds", "method_in_brief": "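Percent infection is the share of Hoechst-identified Vero nuclei with mCherry signal above 450 RFU (3 SD over negative controls). Cells were infected with recombinant ZIKV-mCherry at MOI 1 after compound addition and imaged 48–72 h later.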"}, "[5]": {"tested_on": "Zika virus NS2B-NS3 protease (unlinked complex)", "assay": "Primary screen GU Rhodamine qHTS for Zika virus inhibitors: Unlinked NS2B-NS3 protease assay (AID 1347159); note: potency is the fitted concentration of half-maximal effect; nearly all actives have a fitted effect of over 60% in size", "method_in_brief": "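In dose–response format, inhibition of unlinked protease (25 nM) was measured with 1.5 microM bis-peptide Rhodamine110 substrate. Aprotinin served as the intraplate control.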"}, "[6]": {"tested_on": "Zika virus NS2B-NS3 protease (linked construct)", "assay": "Primary screen NINDS Rhodamine qHTS for Zika virus inhibitors (AID 1347160); note: potency is the fitted concentration of half-maximal effect; nearly all actives have a fitted effect of over 55% in size", "method_in_brief": "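Each compound, titrated, sat 15 min with 25 nM linked protease before 1.5 microM Rhodamine110 substrate went in. Fluorescence gain over the next 15 min, in pH 8.0 Tris with Tween 20, gave Hill-fitted curves.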"}, "[7]": {"assay": "Confirmatory screen NINDS Rhodamine qHTS for Zika virus inhibitors (AID 1347161); note: nearly all actives have a fitted effect of over 60% in size; note: potency is the fitted concentration of half-maximal effect", "method_in_brief": "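In 10 mM Tris-HCl pH 8.0 containing 0.01% Tween 20, linked NS2B-NS3 protease (25 nM final) is exposed to test compounds for 15 min. Cleavage of 1.5 microM Rhodamine110 substrate is tracked by fluorescence over 15 min.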"}, "[8]": {"tested_on": "Zika virus NS2B-NS3 protease (linked)", "assay": "384 well plate NINDS AMC confirmatory qHTS for Zika virus inhibitors (AID 1347163); note: nearly all actives have a fitted effect of over 50% in size; note: potency is the fitted concentration of half-maximal effect", "method_in_brief": "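Fluorescence at 355/460 nm was read after 25 minutes of cleavage of 30 microM Ac-VKTGKR-AMC at room temperature, in the dark. Before substrate addition, compounds (up to 1 mM final) sat ~15 minutes with 5, 30 or 60 nM linked protease. Signals were normalized to no-enzyme and no-inhibitor wells.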"}, "[9]": {"tested_on": "Zika virus NS2B-NS3 protease (linked construct)", "assay": "384 well plate NINDS Rhodamine confirmatory qHTS for Zika virus inhibitors (AID 1347164); note: potency is the fitted concentration of half-maximal effect; nearly all actives have a fitted effect of over 65% in size", "source_text": "Description: Assay Submitters (PI): Avindra Nath, Ph.D., National Institute of Neurological Disorders and Stroke (NINDS), Bethesda, MD Radhakrishnan Padmanabhan, Ph.D., Georgetown University (GU), Washington D.C. Zika Virus causes congenital defects, including microcephaly and is associated with Guillain-Barre syndrome, eningoencephalitis and myelitis in infected adult. […] Using a target-based approach, we hope to establish a screening paradigm to uncover novel, cell-active NS2B-NS3 protease (Zika Virus) specific inhibitors from NCATS' collection of small molecules using qHTS. […] Four assay panel was created to identify potential Zika Virus inhibitors. Namely, (1) GU unlinked NS2B-NS3 AMC tagged protease qHTS, (2) GU unlinked NS2B-NS3 Rhodamine tagged protease qHTS, (3) NINDS linked NS2B-NS3 AMC tagged protease qHTS, (4) NINDS linked NS2B-NS3 Rhodamine tagged protease qHTS. Active compounds are validated using a secondary assay in 384 well plate format. Early Translation Branch (ETB) National Center for Advancing Translational Sciences (NCATS), Rockville, MD National Institute of Health (NIH), Bethesda, Maryland\n384-well NINDS Rhodamine Assay: The protease was diluted to 7.5 nM, 40.9 nM, or 82 nM in assay buffer and dispensed into a 96-well PCR plate (Applied Biosystems); 20 or 22 microL was transferred to a black 384-well assay plate (final protease concentration of 5 nM, 30 nM, or 60 nM, respectively). Compounds (3 microL, 1 microM - 10 mM, DMSO) were diluted and transferred to the assay plate (final concentrations ranged from 100 nM to 1 mM). Compounds were incubated with protease for ~15 minutes. The substrate, Rhodamine 110 (Ac-LKRR-Rd; Genscript), was dissolved in DMSO to a concentration of 6 mM and further diluted into assay buffer to a working concentration of 180 microM, then dispensed into a 384-well preparation plate (Eppendorf). A multichannel repeat pipettor was used to add 3 or 5 microL of substrate to the assay plate to give a final concentration of 10 microM. The plate was incubated in the dark at room temperature. After 25 minutes, the fluorescence intensity (excitation: 485 nm, emission: 538 nm) was measured and normalized to no-enzyme and no-inhibitor controls. Aprotinin39 (VWR) was used as an intraplate control."}, "[10]": {"tested_on": "Zika virus NS2B-NS3 protease (unlinked)", "assay": "Optimization of GU AMC qHTS for Zika virus inhibitors: Unlinked NS2B-NS3 protease assay (AID 1347151); note: series mostly up to about 52 µM; nearly all actives have a fitted effect of over 80% in size", "method_in_brief": "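Fluorescence read-out (340 nm ex / 450 nm em) of AMC peptide cleavage, taken immediately and after 15 min at room temperature (~20% conversion). Enzyme was the unlinked NS2B–NS3 complex at 25 nM in Tris pH 8.0 buffer.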"}}, "note": "Records with an inconclusive call do not appear. Where a call stands in place of a potency, no number is given. Values without a mark were called inactive. Activity calls are given as the source filed them. Calls come from the whole dose curve; as a rule, active = well fitted curve in the direction sought with a large enough effect; inconclusive = small, poorly fitted or top-dose-only effect, or another doubt; inactive = no such curve, though single readings can be large; an effect the other way counts as inactive or inconclusive."}
{"smiles": "COc1cc(Nc2nc3ccccc3nc2NS(=O)(=O)c2ccc(NC(=O)c3ccc(C)c(OC)c3)cc2)cc(OC)c1", "values": [{"measurement": "Potency", "setting": "[1]", "result": "5.55 µM (active)"}, {"measurement": "Potency", "setting": "[2]", "result": "inactive"}, {"measurement": "Potency", "setting": "[3]", "result": "1.39 µM (active)"}, {"measurement": "outcome", "setting": "[4]", "result": "inactive"}, {"measurement": "Potency", "setting": "[5]", "result": "1.78 µM (active)"}, {"measurement": "Potency", "setting": "[6]", "result": "3.16 µM (active)"}, {"measurement": "Potency", "setting": "[7]", "result": "1.39 µM (active)"}, {"measurement": "Potency", "setting": "[8]", "result": "inactive"}, {"measurement": "Potency", "setting": "[9]", "result": "8.91 µM (active)"}]}
{"smiles": "OC(c1cc(C(F)(F)F)nc2c(C(F)(F)F)cccc12)C1CCCCN1", "note": "(stereo unspecified)", "values": [{"measurement": "outcome", "setting": "[10]", "result": "inactive"}, {"measurement": "Potency", "setting": "[2]", "result": "inactive"}]}
{"smiles": "O=C(c1ccc(C=Cc2n[nH]c3ccccc23)cc1)N1CCNCC1", "values": [{"measurement": "Potency", "setting": "[2]", "result": "7.64 µM (active)"}]}
{"smiles": "N#CC(c1ccc(Cl)cc1)c1c(Cl)cc(-n2ncc(=O)[nH]c2=O)cc1Cl", "note": "(stereo unspecified)", "values": [{"measurement": "Potency", "setting": "[1]", "result": "21.5 µM (active)"}, {"measurement": "Potency", "setting": "[7]", "result": "4.4 µM (active)"}, {"measurement": "Potency", "setting": "[9]", "result": "35.5 µM (active)"}]}
{"smiles": "O=C(O)Cc1cccc(OCCCN(Cc2cccc(C(F)(F)F)c2Cl)CC(c2ccccc2)c2ccccc2)c1", "values": [{"measurement": "Potency", "setting": "[1]", "result": "17.1 µM (active)"}, {"measurement": "Potency", "setting": "[7]", "result": "1.56 µM (active)"}, {"measurement": "Potency", "setting": "[9]", "result": "28.2 µM (active)"}]}
{"smiles": "COc1cc(Cl)cn2c(-c3cccc(NC4CNC4)n3)cnc12", "values": [{"measurement": "Potency", "setting": "[1]", "result": "inactive"}]}
{"smiles": "CC(=O)O[C@]1(C(C)=O)CC[C@H]2[C@@H]3C=C(Cl)C4=CC(=O)[C@@H]5C[C@H]5[C@]4(C)[C@@H]3CC[C@@]21C", "values": [{"measurement": "Potency", "setting": "[2]", "result": "inactive"}]}
{"smiles": "O=C(Nc1cccc2c(=O)cc(-c3nn[nH]n3)oc12)c1ccc(OCCCCc2ccccc2)cc1", "values": [{"measurement": "Potency", "setting": "[1]", "result": "6.81 µM (active)"}, {"measurement": "Potency", "setting": "[2]", "result": "8.91 µM (active)"}, {"measurement": "Potency", "setting": "[7]", "result": "1.75 µM (active)"}, {"measurement": "Potency", "setting": "[8]", "result": "28.2 µM (active)"}]}
{"smiles": "CC[C@H](C)n1cc(C)c2c(C(=O)NCc3c(C)cc(C)[nH]c3=O)cc(-c3ccc(N4CCNCC4)nc3)cc21", "values": [{"measurement": "Potency", "setting": "[1]", "result": "27.1 µM (active)"}, {"measurement": "Potency", "setting": "[2]", "result": "21.5 µM (active)"}, {"measurement": "Potency", "setting": "[7]", "result": "inactive"}]}
{"smiles": "CC[C@H](C=C[C@@H](C)[C@H]1CC[C@H]2[C@@H]3CC=C4C[C@@H](O)CC[C@]4(C)[C@@H]3CC[C@]12C)C(C)C", "values": [{"measurement": "Potency", "setting": "[2]", "result": "inactive"}]}
{"smiles": "CC(C)c1onc(-c2c(Cl)cccc2Cl)c1COc1ccc(C=Cc2cccc(C(=O)O)c2)c(Cl)c1", "values": [{"measurement": "Potency", "setting": "[1]", "result": "24.1 µM (active)"}, {"measurement": "Potency", "setting": "[2]", "result": "13.6 µM (active)"}, {"measurement": "Potency", "setting": "[7]", "result": "1.56 µM (active)"}]}
{"smiles": "NC(N)=Nc1nc(CSCCC(N)=NS(N)(=O)=O)cs1", "values": [{"measurement": "Potency", "setting": "[2]", "result": "inactive"}]}
{"smiles": "COc1c(C)cnc(Cn2cnc3c(Cl)nc(N)nc32)c1C", "values": [{"measurement": "Potency", "setting": "[2]", "result": "inactive"}]}
{"smiles": "CC[C@]1(O)C[C@H]2CN(CCC3=c4ccccc4=N[C]3[C@@](C(=O)OC)(c3cc4c(cc3OC)N(C)[C@H]3[C@@](O)(C(N)=O)[C@H](O)[C@]5(CC)C=CCN6CC[C@]43[C@@H]65)C2)C1", "values": [{"measurement": "Potency", "setting": "[2]", "result": "inactive"}]}
{"smiles": "CCC[C@H](N[C@@H](C)C(=O)N1[C@@H]2CCCC[C@H]2C[C@H]1C(=O)O)C(=O)OCC", "values": [{"measurement": "Potency", "setting": "[2]", "result": "inactive"}]}
{"smiles": "CCCCC[C@H](O)C=C[C@H]1[C@H](O)CC(=O)[C@H]1CCCCCCC(=O)O", "values": [{"measurement": "Potency", "setting": "[1]", "result": "inactive"}, {"measurement": "Potency", "setting": "[7]", "result": "inactive"}]}
{"smiles": "O=C1Nc2ccc(I)cc2C1=Cc1cc(Br)c(O)c(Br)c1", "values": [{"measurement": "Potency", "setting": "[1]", "result": "inactive"}, {"measurement": "Potency", "setting": "[2]", "result": "12.1 µM (active)"}, {"measurement": "Potency", "setting": "[7]", "result": "24.8 µM (active)"}]}
{"smiles": "CC(C)C[C@@H](N)[C@H](O)C(=O)N[C@H](C(=O)N[C@H](C(=O)N[C@@H](CC(=O)O)C(=O)O)C(C)C)C(C)C", "values": [{"measurement": "Potency", "setting": "[2]", "result": "inactive"}]}
{"smiles": "CC1=C(CC(=O)O)c2cc(F)ccc2C1=Cc1ccc(S(C)=O)cc1", "note": "(stereo unspecified)", "values": [{"measurement": "Potency", "setting": "[2]", "result": "inactive"}]}
{"smiles": "O=C(O)c1ccc(O)c2ncc(N3CCOCC3)cc12", "values": [{"measurement": "Potency", "setting": "[2]", "result": "inactive"}]}
{"smiles": "CN(C)CCN(Cc1ccc(Cl)cc1)c1ccccn1", "values": [{"measurement": "Potency", "setting": "[2]", "result": "inactive"}]}
{"smiles": "Oc1cc(O)cc(C=Cc2ccc(O)c(O)c2)c1", "values": [{"measurement": "Potency", "setting": "[2]", "result": "13.6 µM (active)"}]}
{"smiles": "O=C1CCCC(=O)C1C(=O)c1ccc(C(F)(F)F)cc1[N+](=O)[O-]", "values": [{"measurement": "Potency", "setting": "[2]", "result": "inactive"}]}
{"smiles": "O=C(O)c1nc(=O)[nH]c(=O)[nH]1", "values": [{"measurement": "Potency", "setting": "[2]", "result": "inactive"}]}
{"smiles": "Cc1cn([C@@H]2C[C@@H](O)[C@H](CO)O2)c(=O)[nH]c1=O", "values": [{"measurement": "Potency", "setting": "[2]", "result": "inactive"}]}
{"smiles": "CCN(CC)CCCCNc1nc2cc(Cl)c(Cl)cc2nc1-c1ccc(-c2cccs2)s1", "values": [{"measurement": "Potency", "setting": "[2]", "result": "inactive"}]}
{"smiles": "CCOC(=O)[C@H](CCc1ccccc1)N[C@@H](C)C(=O)N1CCCC1C(=O)O", "note": "(stereo partly specified)", "values": [{"measurement": "Potency", "setting": "[1]", "result": "inactive"}, {"measurement": "Potency", "setting": "[7]", "result": "inactive"}]}
